# Screen size: about 400,000 compounds; about 13,000 (3.2%) were called active. Inconclusive results (about 18%) are left out. Calls come from the whole dose curve; as a rule, active = well fitted cell-killing curve with a large enough effect; inconclusive = small, poorly fitted or top-dose-only effect, or effect the other way; inactive = flat fitted curve, though single readings scatter. The list comes from a sample in which actives are over-represented; it also holds similar structures and randomly drawn compounds.
# Experiment: qHTS assay for MDR1-selective chemotherapeutics: Primary screen using the drug-selected MDR subline cells KB-V1; note: nearly all actives have a fitted effect of over 60% in size
# Details: KB-V1 MDR cells viability, CellTiter-Glo, 72 h; series mostly up to 46.1 µM; activity change, negative = cytotoxicity: at the top concentration
# Outline: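 Readout: CellTiter-Glo luminescence, 10 min after addition. Cells: KB-V1 MDR subline, 72 h at 37 degrees C with compound. Analysis: corrected, normalized data fitted to concentration-effect curves.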
# % is set by controls: 0 for no effect and ±100 for the full control effect; potency is the fitted concentration of half-maximal effect.
SMILES,"activity change, negative = cytotoxicity",Potency
COc1ccc(NC(=O)C2(C)Cc3c(-c4ccc(C(N)=O)cc4)ccnc3O2)cc1 (stereo unspecified),-8.96% (inactive),–
CCOc1cc(-c2nnc(SCC(=O)NC3CCCCC3)nc2-c2ccc(OC)c(OCC)c2)ccc1OC,2.67% (inactive),–
COc1ccc(S(=O)(=O)NCCCCOc2ccc(Cl)cc2)cc1,2.27% (inactive),–
CCOP(=O)(OCC)C(Nc1cccc(C)c1)c1ccc(F)cc1 (stereo unspecified),–,16.4 µM (active)
COc1ccc(CCCc2nnc(SCc3nc4ccccc4c(=O)[nH]3)n2C)cc1,-19.7% (inactive),–
COc1ccc(NC(=O)c2nc(-n3nc(C)cc3C)ccc2Cl)cc1Cl,-16.4% (inactive),–
COc1ccc(-c2csc(N3CCN(Cc4ccc5c(c4)OCO5)CC3)n2)cc1,–,13 µM (active)
O=C(CSc1ccc(-c2ccc(F)cc2)nn1)Nc1ccc2c(c1)OCCO2,-21% (inactive),–
COc1ccc(S(=O)(=O)NC(=O)C2(C)CCN2C(=O)c2ccccc2CCc2ccccc2)cc1 (stereo unspecified),-9.62% (inactive),–
CCC1(C(=O)c2ccccc2)C(c2cccc([N+](=O)[O-])c2)C1(C(=O)OC)C(=O)OC (stereo unspecified),–,23.1 µM (active)
CCCNC(=O)C1(C)CCN(C(=O)c2ccc(F)cc2Cl)C1 (stereo unspecified),4.08% (inactive),–
CC(C)(O)C#Cc1ccc(CNC[C@H]2O[C@@H](n3cnc4c(=O)[nH]c(N)nc43)[C@H](O)[C@@H]2O)s1,8.09% (inactive),–
CC(=O)NC(c1ccccc1)c1nc(-c2cccc(C(C)C)c2)cs1 (stereo unspecified),-17.7% (inactive),–
Cc1c(NC(=O)COC(=O)/C=C/c2cccc(F)c2)c(=O)n(-c2ccccc2)n1C,6.17% (inactive),–
COCCNC(=O)c1cc2c(Br)ccc(Br)c2nc1N,0% (inactive),–
CCOC(=O)C1=CC[C@@H](c2ccccc2)N(S(=O)(=O)c2ccc(C)cc2)[C@H]1c1cccc(OC)c1,-19.1% (inactive),–
Cn1c(-c2ccc(F)cc2)cnc1SCC(=O)NCc1ccco1,-15.2% (inactive),–
CCCNC(=O)c1cc(C2CCCCN2S(=O)(=O)c2cn(C)cn2)on1 (stereo unspecified),4% (inactive),–
O=C(Cc1cccs1)Nc1cccc(-c2nc3ccccc3[nH]2)c1,–,16.4 µM (active)
Cc1cc2nn(-c3ccc(Cl)cc3)nc2cc1NC(=O)C(C)C,9.32% (inactive),–
CCn1c(SCC(=O)Nc2ccc(C)cc2)nc2nc3c(cc2c1=O)CCCC3,–,0.651 µM (active)
COc1cccc(-c2ccc(SCC(=O)N3CCN(c4ccccc4)CC3)nn2)c1,–,14.6 µM (active)
NC(=O)c1c(NC(=O)CSc2nnc(-c3ccco3)n2N)sc2c1CCCC2,-7.89% (inactive),–
CCOc1ccc(S(=O)(=O)N2CCN(C(=S)NCC3CCCO3)CC2)cc1 (stereo unspecified),-3.32% (inactive),–

SMILES,"activity change, negative = cytotoxicity",Potency
CC(NS(=O)(=O)c1ccc(Br)cc1)C(=O)NCC1CCCO1 (stereo unspecified),22.2% (inactive),–
CC(Nc1ccc(-c2nc(-c3ccco3)no2)cc1[N+](=O)[O-])c1ccccc1 (stereo unspecified),0% (inactive),–
COC(=O)c1cc(NC(=O)c2ccco2)ccc1N1CCOCC1,-2.65% (inactive),–
CC1=C(C(=O)OCC(C)C)C(c2ccc(OCc3ccccc3)cc2)N2C(=O)CCSC2=N1 (stereo unspecified),-14.8% (inactive),–
CC/C(C)=N/Nc1nc2sc3c(c2c(=O)[nH]1)CC(C)(C)OC3,0% (inactive),–
CC(=O)NC1=NN(C(C)=O)C(C)(c2ccc(C)cc2)S1 (stereo unspecified),-0.422% (inactive),–
COC(=O)c1c(NC(=O)CN(c2ccc(C)c(C)c2)S(C)(=O)=O)sc2c1CCCC2,14.3% (inactive),–
CCOc1ccc2[nH]c(=O)c(CN(Cc3nnnn3Cc3ccccc3)CC3CCCO3)cc2c1 (stereo unspecified),-14.2% (inactive),–
CCOC(=O)C1CCCN(S(=O)(=O)c2cc(-c3cc(C)no3)ccc2OC)C1 (stereo unspecified),4.24% (inactive),–
Cc1nn(-c2ccccc2)c(C)c1NC(=O)COC(=O)c1cc(Cl)ccc1O,-4.72% (inactive),–
O=C(c1cc2c(s1)CCC2)N1CCN(c2ccccc2)CC1,–,20.6 µM (active)
CN(C)c1ccc(/C=C/c2c3ccccc3nc3ccccc23)cc1,2.13% (inactive),–
CS(=O)(=O)c1ccc2nc(NC(=O)c3ccc(Cl)nc3)sc2c1,0.805% (inactive),–
Oc1cccc(/C=N/Nc2ccc(Cl)nn2)c1O,-22.1% (inactive),–
CCOC(=O)[C@]12CCCC=C1N(Cc1ccc3c(c1)OCO3)C(=O)[C@H](CC(=O)N1CCN(C(=O)c3ccco3)CC1)C2,0% (inactive),–
CCn1cc(C(=O)N(C)Cc2ccccc2)c(=O)c2cc(S(=O)(=O)N3CCCCCC3)ccc21,0% (inactive),–
COc1ccc(COC(=O)NC(C(=O)O)c2ccccc2)cc1 (stereo unspecified),0.328% (inactive),–
CCn1c(=O)c(=O)n(CC)c2cc(N3CCCCC3)c(NC(=O)c3cccc(F)c3)cc21,-3.16% (inactive),–
CC(C)N1C(=O)c2ccccc2NC(=O)C1C(=O)NCc1cccs1 (stereo unspecified),7.86% (inactive),–
O=[N+]([O-])c1ccc(N2CCSCC2)cc1O,0% (inactive),–
CCOC(=O)c1c(C)oc2ccc(OCC(=O)N(CC)CC)cc12,0% (inactive),–
CC(O)(c1cccc(F)c1)c1nc(-c2ccc3c(c2)OCO3)cs1 (stereo unspecified),3.39% (inactive),–
C=CCNc1ncnc2ccc(Br)cc12,–,20.6 µM (active)
COC(=O)c1ccc2nc(-c3ccccc3)c(Cc3ccc(OC)cc3C)n2c1,–,23.1 µM (active)

SMILES,"activity change, negative = cytotoxicity",Potency
CCN(CC)S(=O)(=O)c1ccc(N2CCOCC2)c(NC(=O)C2COc3ccccc3O2)c1 (stereo unspecified),0% (inactive),–
Cc1ccnc(N2CCCC(C(=O)NC3CC3)C2)n1 (stereo unspecified),-14.5% (inactive),–
COc1ccc(-c2nn(-c3ccccc3)cc2/C=N/Nc2ccccn2)cc1OC,–,3.66 µM (active)
CN(C)C1CN(Cc2cn(Cc3ccccc3)nn2)S(=O)(=O)C1 (stereo unspecified),12% (inactive),–
CCOc1ccc(Br)cc1S(=O)(=O)Nc1cccc(S(=O)(=O)N(CC)CC)c1,-5.63% (inactive),–
CC1CCN(c2ccc([N+](=O)[O-])c(SCCO)c2)CC1,-1.25% (inactive),–
CCC(C(=O)Nc1cccc(Cl)c1C)n1nc(-c2ccc(C)cc2)ccc1=O (stereo unspecified),0% (inactive),–
CC[C@@H]1CC2=C(C(=O)OC(C)(C)O2)[C@@H](CC)O1,2.71% (inactive),–
CN(NC(=O)c1ccccc1F)c1nc(C(F)(F)F)nc2ccccc12,-12% (inactive),–
CCN(CC(=O)Nc1ccccc1OC)C(=O)CC1CC2CCC1C2 (stereo unspecified),–,16.4 µM (active)
Cc1ccc(S(=O)(=O)N2CC3C(=O)C[C@@H](c4ccccc4Cl)N(S(=O)(=O)c4ccc(C)cc4)C3CC2c2ccccc2)cc1 (stereo partly specified),-27.9% (inactive),–
O=C(CSc1nnc2scc(-c3ccc(F)cc3)n12)NCc1ccco1,-5.87% (inactive),–
Cc1ccc(-c2noc(CSc3nnc(-c4ccc(Cl)cc4)n3C)n2)cc1,0% (inactive),–
O=C(CN1C(=O)NC2(CCc3ccccc32)C1=O)NC1CCCCC1 (stereo unspecified),0.553% (inactive),–
Cc1cccc(CSc2nnc(Cn3c(=O)sc4ccccc43)n2C)c1,-15.3% (inactive),–
COc1ccc(C)cc1-n1c(-c2ccc(C)cc2)cc2c1CC(C)(C)CC2=O,-3.87% (inactive),–
CNC(=S)N/N=C/c1ccc(OCc2ccccc2)c(Br)c1,-3.98% (inactive),–
Cc1cccc(C(=O)C(O)(c2ccccc2)C2CCCCC2=O)c1 (stereo unspecified),-1.77% (inactive),–
COc1ccc(C)cc1-n1nnnc1SCc1nc2ccccc2c(=O)[nH]1,–,5.17 µM (active)
O=C(NCc1ccc(F)cc1)c1cc(C2CCCCN2C(=O)C2CCCCC2)on1 (stereo unspecified),-3.92% (inactive),–
COc1ccc(NC(=O)c2sc(=O)n(Cc3ccc(S(=O)(=O)N(C)C)cc3)c2C)cc1,–,9.2 µM (active)
Cc1ccnc(N2CCC(C(=O)NC3CCCCCC3)CC2)n1,–,16.4 µM (active)
COc1ccc(NC(=O)N(C)C[C@H]2Oc3ncc(C#C[C@@H](C)O)cc3C(=O)N([C@H](C)CO)C[C@H]2C)cc1,-2.19% (inactive),–
CCOC(=O)N1CCN(C(=O)C[C@@H]2C[C@@]3(C(=O)OC)CC(C)(C)CC=C3N(Cc3ccco3)C2=O)CC1,-19.3% (inactive),–

SMILES,"activity change, negative = cytotoxicity",Potency
COc1ccc(S(=O)(=O)N2CCC(C(=O)NCc3ccco3)CC2)cc1C,-26.8% (inactive),–
CCOC(=O)c1sc(NC(=O)C(CC)Sc2nccn2C)nc1C (stereo unspecified),-18.2% (inactive),–
CCc1nc2c(OCCC3CCCCC3)cccn2c1N(C)C(=O)c1ccco1,0.295% (inactive),–
O=c1[nH]c(CN2CCN(S(=O)(=O)c3ccc4c(c3)OCCO4)CC2)nc2sc3c(c12)CCCC3,1.37% (inactive),–
COc1cccc(N(CC(=O)NC2CCCC2)C(=O)Cn2nnc(-c3ccc(C)cc3)n2)c1,-0.0355% (inactive),–
COc1ccc(CSc2nc(N3CCOCC3)c3c(c2C#N)CC(C)(C)OC3)cc1,-7.53% (inactive),–
N#CCc1c[nH]c2ccc([N+](=O)[O-])cc12,16.4% (inactive),–
CC(Sc1nnc(C2CC2)n1C1CC1)C(=O)Nc1ccc(C(N)=O)cc1 (stereo unspecified),6.16% (inactive),–
CCOc1ccc(CCN2C(=O)C(=O)N([C@@H](Cc3ccc(O)cc3)CN3CCC[C@H]3CN3C(=O)C(=O)NC[C@@H]3CC(C)C)C[C@@H]2Cc2ccccc2)cc1,-3.43% (inactive),–
CCOC(=O)N1CCN(C(c2ccnc3ccccc23)c2nnnn2-c2c(C)cccc2C)CC1 (stereo unspecified),-13.6% (inactive),–
CC(=O)Nc1ccc(N2CCOCC2)c(C(=O)Nc2cccc(C)c2)c1,-4.2% (inactive),–
COc1ccc(C(=O)OCC(=O)Nc2cc(C)on2)cc1F,19.5% (inactive),–
C=CCn1c(SCc2c(C)noc2C)nc2sc3c(c2c1=O)CCC(C)C3 (stereo unspecified),–,4.61 µM (active)
COCC1CCCCN1C(=O)c1cc(COc2ccc(C)c(C)c2)on1 (stereo unspecified),-25.6% (inactive),–
COc1ccc(CCNS(=O)(=O)c2cc(-c3cc(C)no3)ccc2C)cc1OC,14.1% (inactive),–
C=CCn1c(SCc2csc(C)n2)nc2scc(-c3ccc(C)o3)c2c1=O,–,11.6 µM (active)
FC(F)(F)c1cccc(N/N=C/c2ccccc2)c1,-6.67% (inactive),–
O=C1c2ccccc2-c2ccccc2NC1O (stereo unspecified),4.64% (inactive),–
COc1cccc(C(NC(C)=O)c2nc(-c3cnc4ccccc4c3)cs2)c1 (stereo unspecified),-6.5% (inactive),–
COc1ccnc2c1c(=O)n(Cc1cccc(F)c1)c(=O)n2C,-0.196% (inactive),–
Cc1cc(C(=O)CCC(=O)NNC(=O)c2ccccc2O)c(C)s1,-7.24% (inactive),–
COc1ccccc1CNC(=O)c1ccccc1NC(=O)c1nsc2ccccc12,-0.717% (inactive),–
O=C(COc1cc(Cl)c(Cl)cc1Cl)NC(=O)NC1CCCC1,-5.05% (inactive),–
COC(=O)[C@H]1C[C@H](OC(=O)NCc2ccccc2)[C@@]2(O)CN(S(=O)(=O)c3ccc(C)cc3)CC2[C@H]1C(=O)OC (stereo partly specified),6.07% (inactive),–
